# Results from PubChem BioAssay (NCATS).
# Records with an inconclusive call do not appear. A call without a number means that no potency is given here. Calls of active or inactive are those of the source. Unless noted, the call rests on the fitted dose curve; in most records, active means well fitted curve in the direction sought with a large enough effect; inconclusive means small, poorly fitted or top-dose-only effect, or another doubt; inactive means no such curve, though single readings can be large; an effect the other way counts as inactive or inconclusive.
# Assays:
# [1] = biological target: Thioredoxin reductase 1, cytoplasmic (Rattus norvegicus) (UniProt O89049); test: qHTS Assay for Substrates of Mammalian Selenoprotein Thioredoxin Reductase 1 (TrxR1) (AID 488772);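 further: series mostly up to about 57 µM; a drop in NADPH fluorescence below the no-compound background marks a TrxR1 substrate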
# In short: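 In this dual-purpose format, potential substrates are identified from the first fluorescence read after selenite addition, not from the 8-minute delta. Rat enzyme is preincubated with NADPH and then with compound at ~22 deg C.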
# [2] = biological target: Flap endonuclease 1 (Homo sapiens) (UniProt P39748); test: qHTS Validation Assay for the Inhibitors of Human Flap endonuclease 1 (FEN1) (AID 488816); further: potency means the concentration at half of the fitted maximal effect
# Chain of Flap endonuclease 1 (Homo sapiens) (P39748 whole entry, looked up): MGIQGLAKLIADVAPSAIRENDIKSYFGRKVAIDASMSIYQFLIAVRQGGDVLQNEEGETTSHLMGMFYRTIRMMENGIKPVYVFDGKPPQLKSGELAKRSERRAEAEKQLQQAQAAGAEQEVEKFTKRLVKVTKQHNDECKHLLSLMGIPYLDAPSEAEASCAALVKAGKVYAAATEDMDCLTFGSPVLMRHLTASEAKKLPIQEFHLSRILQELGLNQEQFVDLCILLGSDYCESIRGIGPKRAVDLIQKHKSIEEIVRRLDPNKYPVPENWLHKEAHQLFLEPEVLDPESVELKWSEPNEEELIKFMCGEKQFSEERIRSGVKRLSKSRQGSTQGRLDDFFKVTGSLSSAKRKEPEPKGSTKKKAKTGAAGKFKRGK
# In short: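 Steps: add FEN1 (10 nM reagent) or buffer only; pin compounds; hold 15 min at room temperature; start with substrate, 50 nM final; read at 0 and 15 min; correct, normalize and fit a four-parameter Hill curve.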
# [3] = biological target: M-phase phosphoprotein 8 (Homo sapiens) (UniProt Q99549); test: qHTS Validation Assay for Inhibitors for MPP8 Chromodomain Interactions with Methylated Histone Tails (AID 488949); further: nearly all actives have a fitted effect of over 55% in size; further: potency means the concentration at half of the fitted maximal effect
# In short: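 AlphaScreen proximity signal from streptavidin donor and Ni-chelate acceptor beads (10 ug/mL each) reported binding of MPP8 to trimethyl-K9 H3(1-18) peptide, both at 50 nM. The complex formed 30 min before a 30 min compound exposure at room temperature, in PBS pH 7.4.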
# [4] = biological target: Chromobox protein homolog 1 (Homo sapiens) (UniProt P83916); test: qHTS Validation Assay for Inhibitors of HP1-beta Chromodomain Interactions with Methylated Histone Tails (AID 488953); further: nearly all actives have a fitted effect of over 50% in size; further: potency means the concentration at half of the fitted maximal effect
# Chain of Chromobox protein homolog 1 (Homo sapiens) (P83916 whole entry, looked up): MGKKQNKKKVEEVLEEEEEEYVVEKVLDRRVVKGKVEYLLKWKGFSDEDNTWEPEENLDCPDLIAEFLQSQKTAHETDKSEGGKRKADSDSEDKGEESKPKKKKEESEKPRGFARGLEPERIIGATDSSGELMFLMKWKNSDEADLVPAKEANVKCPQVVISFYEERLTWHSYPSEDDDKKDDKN
# In short: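 AlphaScreen proximity readout: streptavidin donor and Ni-chelate acceptor beads, 10 ug/mL final, 30 min dark, RT. Complex of 50 nM HP1-beta and 50 nM b-H3(1-18)K9me3 formed 30 min, then compound-treated 30 min; PBS pH 7.4/0.01% Tween-20.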
# [5] = biological target: Methanococcus maripaludis chaperonin (MmCpn) (UniProt Q6LX38); test: High-Throughput Screening for Modulators of Cytosolic Chaperonin Activity: MmCpn Primary Screen (AID 488978);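 further: 50 nM MmCpn enzyme hydrolysing 30 µM ATP at 37 °C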
# In short: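 ATPase activity of 50 nM MmCpn was assayed with 30 uM ATP, 10 minutes at 37C, after a 5 min compound preincubation at room temperature. ADP production was read as HTRF emission at 590 and 665 nm.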
# [6] = biological target: D(1A) dopamine receptor (Homo sapiens) (UniProt P21728); test: HTS Assay for Allosteric Agonists of the Human D1 Dopamine Receptor: Primary Screen for Agonists (AID 488981); further: potency means the concentration at half of the fitted maximal effect
# In short: (§1)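 Tetracycline-induced HEK293 T-REx cells force-coupled to calcium signalling were incubated overnight at 30 C and dye-loaded at room temperature. Calcium flux over 180 s after compound addition flagged agonists; a further 180 s read after EC20 dopamine flagged potentiators.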
# [7] = biological target: D(1A) dopamine receptor (Homo sapiens) (UniProt P21728); test: HTS Assay for Allosteric Agonists of the Human D1 Dopamine Receptor: Primary Screen for Potentiators (AID 488982)
# In short: as §1
# [8] = biological target: D(1A) dopamine receptor (Homo sapiens) (UniProt P21728); test: HTS Assay for Allosteric Agonists of the Human D1 Dopamine Receptor: Primary Screen for Antagonists (AID 488983);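 further: calcium flux response to an EC80 dopamine challenge measured with no-wash dye; nearly all actives have a fitted effect of over 65% in size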; further: potency means the concentration at half of the fitted maximal effect
# In short: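 Calcium flux readout, no-wash dye, inducible HEK293 T-REx D1 line (force-coupled). Compound added after 10 s baseline, 180 s kinetic read; then dopamine at EC80, further 180 s read.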
# [9] = Validation screen for small molecules that induce genotoxicity in human embryonic kidney (HEK293T) cells expressing luciferase-tagged ELG1 (AID 493106); further: potency means the concentration at half of the fitted maximal effect
# In short: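 qHTS format; 2,000 HEK293T ELG1-luc cells/well; 23 nL compound via pin tool; 16 hr, 37 °C/5% CO2; ONE-Glo, 30 min RT; luminescence read.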
# [10] = biological target: ATPase family AAA domain-containing protein 5 (Homo sapiens) (UniProt Q96QE3); test: Validation screen for small molecules that inhibit ELG1-dependent DNA repair in human embryonic kidney (HEK293T) cells expressing luciferase-tagged ELG1 (AID 493107); further: nearly all actives have a fitted effect of over 70% in size; further: potency means the concentration at half of the fitted maximal effect
# Chain of ATPase family AAA domain-containing protein 5 (Homo sapiens) (Q96QE3 whole entry, looked up, the tested form may be a part): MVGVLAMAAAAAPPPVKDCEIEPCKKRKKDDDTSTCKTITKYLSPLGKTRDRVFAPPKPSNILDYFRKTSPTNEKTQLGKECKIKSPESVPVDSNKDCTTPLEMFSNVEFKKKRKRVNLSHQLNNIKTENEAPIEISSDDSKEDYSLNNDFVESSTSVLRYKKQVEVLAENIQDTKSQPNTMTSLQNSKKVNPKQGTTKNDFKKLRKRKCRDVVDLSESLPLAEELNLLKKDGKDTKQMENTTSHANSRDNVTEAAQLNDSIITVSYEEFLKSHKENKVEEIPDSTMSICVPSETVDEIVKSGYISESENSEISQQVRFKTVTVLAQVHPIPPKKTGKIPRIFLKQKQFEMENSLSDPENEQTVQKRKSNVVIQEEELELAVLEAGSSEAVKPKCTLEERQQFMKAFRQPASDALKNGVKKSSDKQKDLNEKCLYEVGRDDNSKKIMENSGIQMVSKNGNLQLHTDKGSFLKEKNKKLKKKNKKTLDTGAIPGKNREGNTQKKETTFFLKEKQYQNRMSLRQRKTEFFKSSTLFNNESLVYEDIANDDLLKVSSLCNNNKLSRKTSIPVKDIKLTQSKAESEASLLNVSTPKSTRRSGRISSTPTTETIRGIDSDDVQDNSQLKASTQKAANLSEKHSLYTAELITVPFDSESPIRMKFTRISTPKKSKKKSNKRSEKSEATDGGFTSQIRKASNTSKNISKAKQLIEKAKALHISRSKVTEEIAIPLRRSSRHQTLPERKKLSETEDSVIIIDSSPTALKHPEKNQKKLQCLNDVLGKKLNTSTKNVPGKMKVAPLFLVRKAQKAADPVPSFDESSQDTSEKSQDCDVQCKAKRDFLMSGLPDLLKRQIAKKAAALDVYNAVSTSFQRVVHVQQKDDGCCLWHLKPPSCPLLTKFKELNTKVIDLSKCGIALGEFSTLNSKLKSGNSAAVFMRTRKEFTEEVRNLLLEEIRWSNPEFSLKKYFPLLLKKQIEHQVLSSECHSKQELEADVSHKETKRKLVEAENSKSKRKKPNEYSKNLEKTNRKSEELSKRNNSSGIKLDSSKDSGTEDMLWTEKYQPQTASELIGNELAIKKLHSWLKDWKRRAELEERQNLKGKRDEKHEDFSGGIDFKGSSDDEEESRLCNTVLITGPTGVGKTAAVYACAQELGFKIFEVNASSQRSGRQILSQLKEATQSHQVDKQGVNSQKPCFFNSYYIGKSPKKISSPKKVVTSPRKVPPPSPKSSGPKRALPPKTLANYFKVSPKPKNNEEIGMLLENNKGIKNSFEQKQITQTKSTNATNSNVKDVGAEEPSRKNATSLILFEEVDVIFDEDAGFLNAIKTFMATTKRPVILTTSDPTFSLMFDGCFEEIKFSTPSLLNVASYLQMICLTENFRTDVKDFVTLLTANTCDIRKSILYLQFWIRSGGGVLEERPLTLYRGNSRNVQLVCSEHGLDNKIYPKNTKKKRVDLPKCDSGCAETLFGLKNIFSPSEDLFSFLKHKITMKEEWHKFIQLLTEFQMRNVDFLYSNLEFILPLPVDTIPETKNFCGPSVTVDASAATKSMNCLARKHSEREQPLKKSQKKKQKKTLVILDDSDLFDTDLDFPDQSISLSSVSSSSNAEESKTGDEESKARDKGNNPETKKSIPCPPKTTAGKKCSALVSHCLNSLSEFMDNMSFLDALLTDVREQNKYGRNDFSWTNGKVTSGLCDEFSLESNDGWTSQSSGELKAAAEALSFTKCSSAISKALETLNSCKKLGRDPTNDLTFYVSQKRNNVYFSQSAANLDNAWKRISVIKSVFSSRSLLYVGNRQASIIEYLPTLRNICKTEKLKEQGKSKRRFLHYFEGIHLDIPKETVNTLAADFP
# In short: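 ELG1-luciferase HEK293T reporter; 5-fluorouridine + compound/DMSO, 16 hr, 37 °C, 5% CO2; ONE-Glo 30 min RT; luminescence read, qHTS format.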
# [11] = Nrf2 qHTS screen for inhibitors: Validation (AID 493153; active means well fitted inhibition curve with a large enough effect in the main read-out, with a control signal flat, not every such curve was filed as active); settings: Potency: luciferase luminescence; viability change: measured here: cytotoxicity max response
# In short: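 Concentration-response test in A549 ARE_Fluc reporter cells (5% FBS OPTI-MEM), compound exposure 18-24 h at 37°C, 5% CO2. Cell viability measured first by CellTiter-Fluor fluorescence; ARE-driven luciferase luminescence then measured as Nrf2 activity.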
# [12] = biological target: Transient receptor potential cation channel subfamily V member 1 (Homo sapiens) (UniProt Q8NER1); test: HTS Assay for Compounds that Act as Enhancers of the Vanilloid Receptor 1 (AID 488979)
# Chain of Transient receptor potential cation channel subfamily V member 1 (Homo sapiens) (Q8NER1 whole entry, looked up): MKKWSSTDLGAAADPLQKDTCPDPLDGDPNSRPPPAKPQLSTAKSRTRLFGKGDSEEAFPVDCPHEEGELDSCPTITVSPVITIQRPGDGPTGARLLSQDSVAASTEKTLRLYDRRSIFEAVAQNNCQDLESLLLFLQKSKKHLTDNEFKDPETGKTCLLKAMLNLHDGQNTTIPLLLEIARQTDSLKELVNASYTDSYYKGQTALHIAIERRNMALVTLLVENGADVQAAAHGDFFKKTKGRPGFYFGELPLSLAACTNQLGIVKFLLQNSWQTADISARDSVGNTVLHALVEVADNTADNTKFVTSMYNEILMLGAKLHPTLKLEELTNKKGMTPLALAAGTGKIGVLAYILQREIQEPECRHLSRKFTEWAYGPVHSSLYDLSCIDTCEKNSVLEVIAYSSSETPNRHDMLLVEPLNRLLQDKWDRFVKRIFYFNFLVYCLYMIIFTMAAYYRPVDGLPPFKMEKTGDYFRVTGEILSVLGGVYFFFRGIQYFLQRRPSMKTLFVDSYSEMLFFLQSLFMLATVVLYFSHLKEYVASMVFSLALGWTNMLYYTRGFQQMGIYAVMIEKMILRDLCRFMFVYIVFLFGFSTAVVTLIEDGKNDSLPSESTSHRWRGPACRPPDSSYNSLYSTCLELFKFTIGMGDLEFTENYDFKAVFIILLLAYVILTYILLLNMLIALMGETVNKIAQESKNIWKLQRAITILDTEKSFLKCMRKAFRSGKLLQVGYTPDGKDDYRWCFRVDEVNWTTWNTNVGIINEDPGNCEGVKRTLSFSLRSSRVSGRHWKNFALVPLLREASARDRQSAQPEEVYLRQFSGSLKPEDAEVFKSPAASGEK
# In short: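 TRPV1-expressing cells loaded with Fluo-8 calcium dye; compounds added and calcium influx read kinetically for 3 min (agonist phase), then capsaicin at EC20 added and read 2 min more for enhancement. Fluorescence ex 480/em 520 nm.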
# [13] = biological target: Thyrotropin receptor (Homo sapiens) (UniProt P16473); test: qHTS Assay for Antagonists of the Thyroid Stimulating Hormone Receptor (AID 488980); further: series mostly up to about 58 µM
# Chain of Thyrotropin receptor (Homo sapiens) (P16473 whole entry, looked up): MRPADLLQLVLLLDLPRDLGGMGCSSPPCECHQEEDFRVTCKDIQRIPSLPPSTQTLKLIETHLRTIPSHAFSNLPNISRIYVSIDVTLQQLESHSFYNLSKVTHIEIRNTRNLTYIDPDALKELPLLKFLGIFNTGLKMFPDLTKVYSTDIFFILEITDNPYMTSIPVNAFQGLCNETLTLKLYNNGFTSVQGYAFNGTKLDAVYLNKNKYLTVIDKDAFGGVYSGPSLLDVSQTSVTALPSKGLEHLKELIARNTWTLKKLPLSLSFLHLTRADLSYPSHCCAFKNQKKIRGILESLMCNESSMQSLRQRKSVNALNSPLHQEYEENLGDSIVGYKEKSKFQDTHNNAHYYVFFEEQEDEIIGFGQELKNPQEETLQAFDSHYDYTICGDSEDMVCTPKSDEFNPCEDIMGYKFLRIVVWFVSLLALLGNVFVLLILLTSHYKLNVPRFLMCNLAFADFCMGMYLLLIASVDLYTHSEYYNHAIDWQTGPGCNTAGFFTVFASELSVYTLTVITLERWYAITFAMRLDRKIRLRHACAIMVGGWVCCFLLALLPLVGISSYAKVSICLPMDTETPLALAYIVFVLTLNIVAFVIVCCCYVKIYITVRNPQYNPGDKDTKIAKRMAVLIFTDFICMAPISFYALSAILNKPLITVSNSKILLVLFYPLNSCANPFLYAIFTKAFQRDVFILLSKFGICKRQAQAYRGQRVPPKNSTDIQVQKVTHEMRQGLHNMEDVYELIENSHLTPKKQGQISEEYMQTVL
# In short: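 Inhibition of cAMP raised by EC80 TSH (4 nM final) was read by HTRF, with lysate cAMP competing against cAMP-d2 for cryptate antibody after 30 min at room temperature. The cells were transfected HEK293 held in phosphodiesterase inhibitor RO 20-1724 at 70 uM.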
# [14] = biological target: Thyrotropin-releasing hormone receptor (Homo sapiens) (UniProt P34981); test: qHTS for Small Molecule Agonists and Allosteric Enhancers of Human TRH Receptor: Validation Screen for Agonists (AID 493127;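 active means calcium activation more than 3 SD above the typical response in the agonist read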;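 further: intracellular calcium rise by fluo-8 fluorescence before TRH EC20 addition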); settings: TRH receptor agonist cell assay; at 2 µM; stronger effect = higher value
# Chain of Thyrotropin-releasing hormone receptor (Homo sapiens) (P34981 whole entry, looked up): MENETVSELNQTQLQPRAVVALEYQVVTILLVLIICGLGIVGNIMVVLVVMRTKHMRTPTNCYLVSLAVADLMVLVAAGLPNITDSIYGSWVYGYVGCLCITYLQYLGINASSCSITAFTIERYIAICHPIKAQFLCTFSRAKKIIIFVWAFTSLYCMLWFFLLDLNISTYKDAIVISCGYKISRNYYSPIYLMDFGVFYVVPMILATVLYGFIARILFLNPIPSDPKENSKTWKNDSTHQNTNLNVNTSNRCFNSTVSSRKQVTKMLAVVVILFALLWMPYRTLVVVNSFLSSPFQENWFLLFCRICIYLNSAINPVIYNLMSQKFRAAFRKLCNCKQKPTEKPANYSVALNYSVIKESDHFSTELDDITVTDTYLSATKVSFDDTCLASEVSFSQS
# In short: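 Read-out: intracellular calcium release measured kinetically by FDSS (fluo-8, ex 480/em 530 nm), 1 reading/s after a 10-cycle baseline. TRHR cells, 2000/well, cultured 18 h at 33.5C, dye-loaded at room temp. Compound-evoked positive calcium signal flags agonists.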
# [15] = qHTS for Inhibitors of Cell Surface uPA Generation: Validation Assay (AID 493164);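 further: RAW 264.7 macrophage cells exposed to compound for 18 h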
# In short: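 Compounds are titrated over seven points (2.45 nM–38.3 uM final) onto pre-plated RAW 264.7 cells and incubated for 18 h. Retained intracellular ATP, measured with ATP-Lite, indicates blocked lethal factor entry.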
# [16] = biological target: Galactokinase (Homo sapiens) (UniProt P51570); test: qHTS Validation Assay for Inhibitors of Human Galactokinase (GALK) (AID 493189)
# In short: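 Inhibition was measured as remaining ATP, detected by luciferase luminescence after a 1 h room-temperature reaction. Final conditions: 5 nM GALK, 100 uM galactose, 35 uM ATP, pH 8.0 HEPES buffer.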
# [17] = Validation screen for small molecules that induce DNA re-replication in SW480 colon adenocarcinoma cells (AID 504364)
# In short: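 Read-out: total Hoechst intensity of nuclei by fluorescence scanning imager; hits raise the fraction of nuclei with elevated DNA content. Cells received compound for 48 hr at 37 C before a 40 min stain.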
# [18] = biological target: ATP-dependent 6-phosphofructokinase (Trypanosoma brucei brucei) (UniProt O15648); test: qHTS Assay to Find Inhibitors of T. brucei phosphofructokinase: hit validation (AID 492961);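 further: luminescence reports ADP formed as PFK phosphorylates fructose-6-phosphate with ATP; series mostly up to about 51 µM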
# Chain of ATP-dependent 6-phosphofructokinase (Trypanosoma brucei brucei) (O15648 whole entry, looked up): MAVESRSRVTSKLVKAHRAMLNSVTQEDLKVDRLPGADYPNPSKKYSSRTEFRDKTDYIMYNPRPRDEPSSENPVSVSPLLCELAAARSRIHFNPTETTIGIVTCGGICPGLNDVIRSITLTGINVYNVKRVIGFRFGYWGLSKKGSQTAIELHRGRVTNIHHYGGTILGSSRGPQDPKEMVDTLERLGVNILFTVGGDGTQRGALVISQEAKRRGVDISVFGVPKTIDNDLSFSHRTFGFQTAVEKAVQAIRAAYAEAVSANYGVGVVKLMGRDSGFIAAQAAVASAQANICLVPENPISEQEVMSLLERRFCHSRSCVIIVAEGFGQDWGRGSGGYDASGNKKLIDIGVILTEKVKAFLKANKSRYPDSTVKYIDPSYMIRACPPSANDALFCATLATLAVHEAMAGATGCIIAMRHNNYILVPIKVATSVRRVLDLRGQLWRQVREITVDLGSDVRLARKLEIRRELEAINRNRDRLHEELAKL
# In short: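 Percent activity derived from corrected luminescence, normalized between 0x and 1x enzyme controls, then fitted to concentration-response curves. Conditions: 1.25 nM PFK, 0.1 mM ATP, 0.5 mM F6P, 45 min RT.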
SMILES,outcome [1],Potency [2],Potency [3],Potency [4],outcome [5],Potency [6],Potency [7],Potency [8],Potency [9],Potency [10],Potency [11],viability change [11] [%],outcome [12],outcome [13],activation [14],outcome [15],outcome [16],Potency [17],Potency [18]
C[N+]1(C)CCc2cc3c(cc2[C@H]1[C@@H]1OC(=O)c2c1ccc1c2OCO1)OCO3,inactive,inactive,inactive,inactive,inactive,inactive,inactive,inactive,inactive,inactive,inactive,-0.563,,,,,,,
NC(Cc1ccc(N(CCCl)CCCl)cc1)C(=O)O (stereo not drawn),inactive,inactive,inactive,0.0067 µM (active),inactive,inactive,inactive,inactive,,inactive,,,inactive,inactive,-0.125% (inactive),inactive,inactive,inactive,
CC1(C(=O)O)C2CCC(O2)C1(C)C(=O)O (stereo not drawn),inactive,inactive,inactive,0.0084 µM (active),inactive,inactive,inactive,inactive,3.66 µM (active),7.3 µM (active),,,inactive,inactive,0.438% (inactive),,,inactive,
CCN1C[C@@]2(COC)C3[C@@H](OC)C4[C@@H]1C3([C@@H]1C[C@]3(O)[C@H](OC(=O)c5ccccc5)[C@@H]1[C@]4(OC(C)=O)[C@@H](O)[C@@H]3OC)[C@H](OC)C[C@H]2O,inactive,inactive,inactive,inactive,inactive,inactive,,inactive,inactive,inactive,inactive,0.88,,,,inactive,,,
C[C@H](N)CN1CCc2ccc(Br)cc21,inactive,inactive,inactive,,inactive,,inactive,inactive,inactive,inactive,inactive,-2.43,,inactive,0.625% (inactive),inactive,,inactive,
CC(=O)NBr,inactive,inactive,inactive,inactive,inactive,inactive,inactive,inactive,inactive,inactive,,,inactive,inactive,-0.0625% (inactive),inactive,inactive,,
NC(=O)CI,inactive,inactive,8.91 µM (active),,inactive,inactive,inactive,inactive,inactive,inactive,inactive,7.18,inactive,inactive,-0.125% (inactive),,inactive,,
C=CCN1CC[C@]23c4c5ccc(O)c4O[C@@H]2/C(=N/N=C2\CC[C@@]4(O)C6Cc7ccc(O)c8c7[C@@]4(CCN6CC=C)[C@@H]2O8)CC[C@@]3(O)C1C5,inactive,inactive,inactive,,inactive,inactive,inactive,inactive,inactive,,inactive,-1.45,inactive,inactive,2.38% (inactive),,inactive,,
NC(N)=NOCC[C@H](N)C(=O)O,inactive,inactive,inactive,,inactive,inactive,inactive,inactive,inactive,inactive,inactive,10.2,inactive,inactive,-0.375% (inactive),,inactive,,
CCS(=O)(=O)Nc1cccc(C(=C2CCCCC2)c2cnc[nH]2)c1,inactive,inactive,inactive,,inactive,,inactive,inactive,inactive,inactive,inactive,1.78,inactive,inactive,-5.69% (inactive),inactive,,inactive,
NCCCP(=O)(O)O,inactive,inactive,inactive,,inactive,inactive,inactive,inactive,inactive,inactive,inactive,0.331,inactive,inactive,0.562% (inactive),,inactive,inactive,
CC(C)[C@@]1(NC(=O)[C@@H]2C[C@@H]3c4cccc5[nH]cc(c45)C[C@H]3N(C)C2)O[C@@]2(O)[C@@H]3CCCN3C(=O)[C@H](Cc3ccccc3)N2C1=O,inactive,inactive,inactive,,inactive,inactive,inactive,5.62 µM (active),inactive,,,,,,,inactive,,,
NCC(CP(=O)(O)O)c1ccc(Cl)cc1 (stereo not drawn),inactive,inactive,inactive,inactive,inactive,,inactive,inactive,inactive,,inactive,3.89,inactive,inactive,0.5% (inactive),inactive,inactive,inactive,
CCOC(=O)c1ncn2c1[C@@H]1CCCN1C(=O)c1cc(OC)ccc1-2,inactive,inactive,inactive,inactive,inactive,,inactive,inactive,inactive,inactive,inactive,-9.51,inactive,inactive,-0.25% (inactive),,,inactive,
Clc1ccc(N2CC3CCC(C2)N3)nn1,inactive,inactive,inactive,inactive,inactive,inactive,inactive,inactive,inactive,inactive,,,inactive,inactive,1.19% (inactive),inactive,inactive,,
CCCCCCCCCCCCCC(=O)O[C@@H]1[C@@H](C)[C@@]2(O)[C@@H](C=C(CO)C[C@@]3(O)C(=O)C(C)=C[C@@H]23)C2C(C)(C)[C@@]21OC(C)=O (stereo partly drawn),inactive,inactive,inactive,inactive,inactive,inactive,inactive,inactive,0.0041 µM (active),,inactive,-19.6,inactive,inactive,0.75% (inactive),,inactive,inactive,
C=CCN1CCC23c4c5ccc(O)c4O[C@H]2C(=O)CC[C@@]3(O)C1C5 (stereo partly drawn),inactive,inactive,inactive,inactive,inactive,,inactive,inactive,inactive,inactive,inactive,2.4,inactive,inactive,,inactive,inactive,,inactive
C[C@H](N)Cc1cccc(C(F)(F)F)c1,inactive,inactive,inactive,,inactive,inactive,inactive,inactive,inactive,inactive,inactive,-8.9,,,,inactive,,,
Cc1c2ccncc2c(C)c2c1[nH]c1ccccc12,inactive,10.6 µM (active),inactive,50.1 µM (active),inactive,10 µM (active),inactive,inactive,inactive,16.4 µM (active),,,inactive,inactive,28.2% (inactive),inactive,,,
O=C1C=CC(=O)C=C1,inactive,,inactive,inactive,inactive,inactive,inactive,inactive,inactive,inactive,,,inactive,inactive,0.5% (inactive),,,,
CN1CC[C@@]2(C)c3cc(O)ccc3N(C)C12 (stereo partly drawn),inactive,inactive,inactive,0.0095 µM (active),inactive,,,inactive,inactive,inactive,,,inactive,inactive,-0.188% (inactive),inactive,inactive,inactive,
COc1ccc(CNC(=O)/C=C/c2ccc3[nH]cc(CCN(C)C)c3c2)cc1,inactive,inactive,inactive,inactive,inactive,,inactive,inactive,inactive,inactive,,,inactive,inactive,-0.312% (inactive),inactive,inactive,,
Cc1cc([C@@H]2CCCN2C)on1,inactive,inactive,inactive,inactive,inactive,inactive,inactive,inactive,inactive,inactive,inactive,4.53,,,,inactive,,,
NCC(O)c1cc(O)c(O)cc1F (stereo not drawn),inactive,2.67 µM (active),18.9 µM (active),,inactive,,inactive,2.51 µM (active),inactive,inactive,inactive,-0.467,inactive,inactive,1.38% (inactive),inactive,inactive,,
CCCN(CCC)[C@H]1CCc2c(F)ccc(O)c2C1,inactive,inactive,inactive,,inactive,,inactive,inactive,inactive,inactive,,,inactive,inactive,-3.06% (inactive),inactive,,inactive,
Nc1ccc(CCN2CCN(c3cccc(C(F)(F)F)c3)CC2)cc1,inactive,inactive,inactive,,inactive,,inactive,,inactive,inactive,inactive,0.0372,inactive,inactive,2.19% (inactive),inactive,inactive,,
Clc1ccc(Cl)cc1,,,,,,,,,,,,,,,,,,,inactive
COc1ccc2c3c1O[C@H]1C(=O)CC[C@H]4[C@@H](C2)N(C)CC[C@]314,,,,,,,,,,,,,,,,,,,inactive
N#CC(C#N)=Cc1cc(O)c(O)c(O)c1,,,39.8 µM (active),,,,,,,,,,inactive,inactive,0.188% (inactive),,inactive,,inactive
